Data on 13 molecules can be found in PubChem BioAssay (NCI).

Test systems include NCI-H226 lung; NCI-H322M lung; HOP-62 NSCLC; NCI-H460 lung; HOP-92 NSCLC; NCI-H522 lung; A549/ATCC NSCLC; 786-0 renal; COLO 205 colon; DU-145 prostate.
What all share (test): NCI-60 one-dose screen, 48 h (100 = growth as untreated, 0 = no growth, -100 = all killed)
Common to all, as to conditions: 10 µM unless noted

Structures are written as SMILES. About 83,000 compounds went through this panel and 20% of them were active in at least one assay; those are over-represented in the sample as a whole.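 Plates (96-well) were seeded with cells, treated with compound at one concentration, and incubated for 48 hours before percent growth was determined.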 Values without a mark were called inactive. Activity calls are given as the source filed them. How the source made its calls: active means growth percent below 10; inactive means the rest.

Regarding `CC(C)(C)OC(=O)N1C(=O)c2c(c3c4ccccc4[nH]c3c3ccc4ccccc4c23)C1=O`, the growth with NCI-H226 lung was 61.3%; in the assay on NCI-H322M lung, 52.8%; with HOP-62 NSCLC, 52.2%; in the assay on NCI-H460 lung, 37.3%; in the assay with HOP-92 NSCLC it was 87.9%; in the assay with NCI-H522 lung, 47.2%. For the same molecule, the growth in the assay with A549/ATCC NSCLC is 59.7%; in the assay on 786-0 renal it was 77.1%; in the assay on COLO 205 colon, 68.1%; in the assay with DU-145 prostate, 57.3%.
For the molecule `COc1ccc(N/N=C/c2c(-c3ccc(S(C)(=O)=O)cc3)nc3ccccn23)cc1`, the growth in the assay with NCI-H226 lung is 71%; with NCI-H322M lung, 50%; in the assay on HOP-62 NSCLC, 57.4%; in the assay with NCI-H460 lung, 21.8%; in the assay on HOP-92 NSCLC, 23%; in the assay with NCI-H522 lung it was 3.48% (active). In addition, the growth in the assay on A549/ATCC NSCLC was 36.9%; with 786-0 renal, 48%; in the assay with COLO 205 colon, 55.1%; in the assay on DU-145 prostate, 40.1%.
Regarding `CCCCN1C(=O)/C(=c2\sc3n(c2=O)C2C(NN=3)N(CC)C(=O)N2CC)c2cc(Cl)ccc21` (centres undefined), the growth with NCI-H226 lung was 89.8%; with NCI-H322M lung, 96.3%; in the assay on HOP-62 NSCLC, 83.1%; with NCI-H460 lung it was 78.5%; in the assay with HOP-92 NSCLC, 71.3%; with NCI-H522 lung, 46.5%. Further, the growth in the assay on A549/ATCC NSCLC is 89.3%; in the assay on 786-0 renal it was 90.7%; in the assay with COLO 205 colon, 114%; with DU-145 prostate, 94.8%.
On to `CCOC(=O)c1c(Nc2ccccc2)nn2c(N)c(C#N)c(-c3ccc(OC)cc3)nc12`, for which the growth in the assay on NCI-H226 lung was 42.3%; with NCI-H322M lung, 95.5%; in the assay with HOP-62 NSCLC, 61.3%; in the assay with NCI-H460 lung, 61.5%; in the assay on HOP-92 NSCLC it was 47%; in the assay with NCI-H522 lung, 83.3%. The growth in the assay on A549/ATCC NSCLC is 69%; with 786-0 renal, 32.8%; with COLO 205 colon, 96.3%; in the assay on DU-145 prostate, 66.3%.
With `NC(=O)c1cc(-c2ccc3ncnc(N4CCc5cc(F)c(Cl)cc54)c3c2)cnc1N`, the growth with NCI-H226 lung is 9.39% (active); with NCI-H322M lung, -3.06% (active); with HOP-62 NSCLC it was 27.9%; in the assay on NCI-H460 lung, 20%; with HOP-92 NSCLC it was 15.8%; in the assay with NCI-H522 lung it was 19.1%. The growth was 16.9% with A549/ATCC NSCLC, 12.8% with 786-0 renal, 54.8% with COLO 205 colon and 14.3% in the assay on DU-145 prostate.
Consider `N#Cc1nc(-c2ccccc2)oc1S(=O)(=O)N1CCCCC1`, for which the growth in the assay with NCI-H226 lung is 105%; in the assay with NCI-H322M lung it was 104%; in the assay on HOP-62 NSCLC, 110%; in the assay on NCI-H460 lung it was 110%; in the assay with HOP-92 NSCLC, 55.7%; in the assay on NCI-H522 lung, -62% (active). For the same molecule, the growth with A549/ATCC NSCLC was 98.7%; in the assay on 786-0 renal, 24.7%; in the assay with COLO 205 colon, 44.1%; in the assay on DU-145 prostate, 41.6%.
Take `CC(=O)c1ccc(Nc2nc(SC(C)C)nc(-c3ccccc3)c2C#N)cc1`: the growth in the assay on NCI-H226 lung is 123%; in the assay with NCI-H322M lung, 98.7%; in the assay with HOP-62 NSCLC it was 92.7%; in the assay with NCI-H460 lung, 101%; in the assay with HOP-92 NSCLC, 70.2%; with NCI-H522 lung, 86.8%. In addition, the growth in the assay on A549/ATCC NSCLC was 93.5%; with 786-0 renal, 84.7%; with COLO 205 colon it was 114%; with DU-145 prostate, 91.2%.
Consider `Clc1ccc2c(NCCCn3ccnc3)c3oc4ccccc4c3nc2c1`, for which the growth with NCI-H226 lung is 51.4%; in the assay on NCI-H322M lung it was 40.7%; in the assay on HOP-62 NSCLC, 65.9%; with NCI-H460 lung, -7.61% (active); in the assay with HOP-92 NSCLC it was 33.1%; with NCI-H522 lung, 44%. In addition, the growth with A549/ATCC NSCLC is 34.4%; with 786-0 renal, -9.95% (active); with COLO 205 colon it was 31.8%; in the assay on DU-145 prostate it was 24.6%.
In the case of `CN(C)CCCNc1c2ccc(Cl)cc2nc2c1oc1ccc(Cl)cc12`, the growth is 25.7% with NCI-H226 lung; 2.57% (active) in the assay on NCI-H322M lung; 47.7% in the assay with HOP-62 NSCLC; -31.2% (active) with NCI-H460 lung; 16.7% with NCI-H522 lung; -38.4% (active) with A549/ATCC NSCLC. Further, the results for the growth in the assay on 786-0 renal, with COLO 205 colon and in the assay on DU-145 prostate were -85.3% (active), 34.2% and -48.8% (active), respectively.
As for `CO/N=C1\CCc2c(sc(NC(=O)c3cccc(C(F)(F)F)c3)c2C(N)=O)C1`, the growth in the assay with NCI-H226 lung was -10.4% (active); in the assay on NCI-H322M lung, 19.9%; in the assay on HOP-62 NSCLC, -0.189% (active); in the assay with NCI-H460 lung it was 2.77% (active); in the assay with HOP-92 NSCLC it was -12.7% (active); in the assay on NCI-H522 lung it was 26.5%. Besides, the growth was -9.56% (active) in the assay on A549/ATCC NSCLC, 1.79% (active) in the assay with 786-0 renal, 72.6% with COLO 205 colon and 52.9% in the assay on DU-145 prostate.
Turning to `N#Cc1c(-c2ccc(F)cc2)nc2c(C#N)c(Nc3ccccc3)nn2c1N`, the growth in the assay on NCI-H226 lung was 112%; in the assay on NCI-H322M lung, 105%; with HOP-62 NSCLC, 97.3%; in the assay with NCI-H460 lung, 106%; with HOP-92 NSCLC, 92.5%; with NCI-H522 lung, 97.9%. The growth with A549/ATCC NSCLC was 101%; in the assay with 786-0 renal, 86.9%; in the assay on COLO 205 colon it was 110%; in the assay with DU-145 prostate, 103%.
As to `C/C(=C(/c1ccc(Cl)cc1)c1ccc(OCCN)cc1)c1ccc(C)cc1`, the growth in the assay with NCI-H226 lung is 112%; in the assay on NCI-H322M lung, 103%; in the assay on HOP-62 NSCLC it was 103%; in the assay on NCI-H460 lung, 100%; in the assay on HOP-92 NSCLC, 87.2%; with NCI-H522 lung, 99.4%. Also, the growth was 97.7% in the assay on A549/ATCC NSCLC, 102% in the assay with 786-0 renal, 114% with COLO 205 colon and 106% in the assay on DU-145 prostate.
As for `O=C(c1ccc(O)cc1)C1[C@H](c2ccc(Cl)cc2)[C@@H](c2ccccc2)NC12C(=O)Nc1ccc(Cl)cc12` (some centres undefined), the growth in the assay on NCI-H226 lung was 42.3%; with NCI-H322M lung, 61.2%; in the assay on HOP-62 NSCLC, 64.6%; in the assay with NCI-H460 lung it was 20.6%; in the assay on HOP-92 NSCLC it was 35.2%; with NCI-H522 lung it was 71.7%. The growth in the assay with A549/ATCC NSCLC is 33.5%; in the assay on 786-0 renal it was 52.3%; in the assay on COLO 205 colon, 61%; in the assay on DU-145 prostate it was 52.4%.
